The source of these data is PubChem BioAssay (NCI).

Holding throughout (test): NCI-60 one-dose screen, 48 h (100 = growth as untreated, 0 = no growth, -100 = all killed)
Holding throughout (conditions): 10 µM unless noted

The test system of experiment [1] is NCI-H23 lung.
Experiment [2] concerns NCI-H226 lung.
In experiment [3] the test system is NCI-H322M lung.
For experiment [4], the system named is HOP-62 NSCLC.
Experiment [5] relates to NCI-H460 lung.
Experiment [6] concerns HOP-92 NSCLC.
For experiment [7], the system named is A549/ATCC NSCLC.
In experiment [8] the test system is 786-0 renal.
Experiment [9] relates to COLO 205 colon.

The panel holds about 83,000 compounds, 20% with a hit somewhere; the sample as a whole holds those more often.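 Testing used 96-well plates and a 48-hour single-concentration exposure. Example: -40 means 40% of the starting cells died.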 A number with no mark means an inactive call. The source made the active and inactive calls. Rule for the calls: active = growth percent below 10; inactive = the rest.

For the compound `N[C@H](CS)C(=O)O`, the growth in experiment [1] was 102%; in experiment [2] it was 105%; in experiment [3], 83.8%; in experiment [4] it was 101%; in [5], 103%; in experiment [6], 86.4%. The growth in [7] is 99.5%; in experiment [8], 105%; in [9] it was 120%.
For the compound `CN(C)c1ccc(-n2nc3ccccc3n2)cc1`, the growth was 95.6% in [1]; 86.4% in [2]; 111% in experiment [3]; 78% in experiment [4]; 105% in experiment [5]; 86.9% in experiment [6]. For the same compound, the growth in [7] is 92.3%; in experiment [8], 83.3%; in [9], 102%.
Regarding `CCOC(=O)CCN(c1c(Cl)ssc1=O)C(C)C`, the growth is 105% in [1]; 112% in experiment [2]; 102% in experiment [3]; 106% in experiment [4]; 106% in [5]; 97% in experiment [6]. In addition, the growth is 93.9% in experiment [7], 98.9% in [8] and 115% in [9].
With `Cc1cc(C(=O)Nc2ccc3cc(CN4CCOCC4)ccc3n2)c(C)n1-c1ccccc1`, the growth in experiment [1] is 12.7%; in experiment [2], 21.9%; in experiment [3], 94.2%; in experiment [4], 36%; in experiment [5], 59.3%; in experiment [6], 51.7%. The growth in [7] is 28%; in [8], 56.7%; in experiment [9], 40.5%.
For `O=C1c2cc3c(cc2-c2c1c1ccc(Cl)cc1c(=O)n2CCCNCCO)OCO3`, the growth in experiment [1] was -73% (active); in experiment [2], -70.9% (active); in experiment [3], -84.5% (active); in experiment [4], -81.4% (active); in experiment [5], -75.4% (active); in experiment [6], -79.4% (active). Further, the growth in experiment [7] was -82.2% (active); in [8], -81.6% (active); in experiment [9], -88.6% (active).
In the case of `Cc1nn(-c2ccccc2)cc1/C=C1\SC(N2CCCCC2)=NC1=O`, the growth in experiment [1] is 104%; in [2] it was 86.7%; in experiment [3], 100%; in [4] it was 103%; in [5] it was 95.2%; in [6], 76.7%. In addition, the growth was 90.1% in experiment [7], 83.6% in experiment [8] and 66.9% in [9].
`O=C(/C=C/c1ccc(C(F)(F)F)cc1)c1ccc(Nc2nc(NCCO)nc(NCCO)n2)cc1`: the growth was 84.3% in experiment [1]; 75.3% in [2]; 74.8% in experiment [3]; 22.3% in [4]; 82.8% in [5]; 99.3% in [6]. Further, the growth is 34.9% in experiment [7], 30.4% in experiment [8] and 37.3% in experiment [9].
Turning to `COc1cc(NC(=O)NCc2ccco2)ccc1-c1ccc(NC(=O)NCc2ccco2)cc1OC`, the growth in [1] was 49.4%; in [2], 14.1%; in [3], 49.5%; in experiment [4], 33.8%; in experiment [5], 35.8%; in experiment [6], 23%. Besides, the growth in [7] is 34.6%; in experiment [8], 40.1%; in [9], 64.9%.
Consider `O=C(Nc1ccccc1S)c1ccccc1`, for which the growth in experiment [1] is 93.3%; in [2] it was 103%; in experiment [3], 103%; in experiment [4], 120%; in experiment [5] it was 98.7%; in experiment [6], 109%. For the same compound, the growth in experiment [7] was 93.8%; in experiment [8], 109%; in experiment [9], 119%.
Regarding `O=C1NC(=O)/C(=C\c2ccco2)S1`, the growth in experiment [1] is 101%; in experiment [2], 95.8%; in experiment [3], 111%; in experiment [4], 90.7%; in experiment [5] it was 105%; in experiment [6], 87%. Besides, the growth was 108% in [7], 99% in experiment [8] and 91.4% in experiment [9].
`COc1cccc(C=Nc2cc(C(C)C)c(O)cc2C)c1O`: the growth in [1] was 95.2%; in [2], 93%; in [3], 95.3%; in [4], 95%; in [5] it was 107%; in experiment [6], 82.3%. Moreover, the growth in experiment [7] is 109%; in experiment [8], 106%; in experiment [9], 98.6%.
In the case of `Cc1cc(C)cc(S(=O)(=O)n2ccc(-c3ccc4c(c3)CCC(C)(C)O4)n2)c1`, the growth was 73.6% in experiment [1]; 66.8% in experiment [2]; 92% in experiment [3]; 116% in [4]; 84.4% in experiment [5]; 78.1% in experiment [6]. The growth in [7] is 80.8%; in [8] it was 82.8%; in experiment [9], 103%.
Turning to `COc1cc(/C=N/NC(=O)c2ccc(C(F)(F)F)nc2Nc2cc(Cl)ccc2C)cc(OC)c1OC`, the growth in experiment [1] is 104%; in experiment [2], 96.6%; in experiment [3], 105%; in experiment [4], 99.7%; in [5], 108%; in experiment [6] it was -30% (active). Further, the values for the growth in experiment [7], in [8] and in experiment [9] were 103%, 97.7% and 109%, respectively.
Regarding `COc1cccc(-c2nc3cc(NC(=O)c4ccc(Cl)c(C#N)c4)ccc3o2)c1`, the growth in experiment [1] was -18.8% (active); in [2], 76.1%; in [3], -13.2% (active); in experiment [4] it was 70.2%; in experiment [5] it was -21.4% (active); in [6], 26.5%. Besides, the growth is -26.7% (active) in [7], -92.1% (active) in [8] and 28.9% in experiment [9].
With `CC(C)N(Cc1ccccc1)c1c(Cl)ssc1=O`, the growth in experiment [1] was 106%; in experiment [2] it was 101%; in experiment [3], 109%; in experiment [4] it was 113%; in [5] it was 109%; in experiment [6], 82.5%. The figures for the growth in [7], in experiment [8] and in experiment [9] were 88.8%, 102% and 106%, respectively.
On to `CCCCCCCCCCCCC1CCCC(C)C1` (configuration not stated), for which the growth in experiment [1] was 105%; in [2], 99.8%; in experiment [3], 95%; in experiment [4] it was 90.5%; in experiment [5] it was 101%; in [6], 69.1%. Also, the growth was 93.1% in [7], 92.3% in experiment [8] and 98.1% in experiment [9].
Consider `CCN(CC)CCSc1ncnc2c1cnn2-c1ccc(S(N)(=O)=O)cc1`, for which the growth in [1] is 94.9%; in experiment [2], 92.9%; in experiment [3], 102%; in experiment [4], 98.4%; in experiment [5], 85.9%; in experiment [6], 50.9%. Further, the growth in [7] was 84.7%; in [8], 95.3%; in experiment [9], 113%.
In the case of `N#Cc1c(-c2ccccc2)cc(-c2ccccc2)n(CCCCC(=O)O)c1=O`, the growth is 90% in experiment [1]; 91% in [2]; 98.6% in experiment [3]; 90.9% in experiment [4]; 102% in experiment [5]; 93.7% in [6]. Besides, the growth is 94.7% in experiment [7], 93.7% in [8] and 108% in experiment [9].
Take `CO[C@H]1/C=C/O[C@@]2(C)Oc3c(C)c(O)c4c(O)c(c(/C=N/N5C(C)CN(Cc6ccc(C#N)cc6)CC5C)c(O)c4c3C2=O)NC(=O)/C(C)=C\C=C\[C@H](C)[C@H](O)[C@@H](C)[C@@H](O)[C@@H](C)[C@H](OC(C)=O)[C@@H]1C` (some centres not stated): the growth is 11.5% in experiment [1]; 49.5% in experiment [2]; 28.7% in experiment [3]; 43.8% in experiment [4]; 3.3% (active) in experiment [5]; 27.1% in experiment [6]. The growth in experiment [7] was 21.7%; in [8], 14.1%; in experiment [9] it was 1.58% (active).
Regarding `Nc1nc2c(nnn2Cc2ccc(Cl)c(Cl)c2)c(=O)[nH]1`, the growth was 104% in experiment [1]; 96.5% in [2]; 82.4% in experiment [3]; 90.4% in experiment [4]; 104% in experiment [5]; 75.5% in experiment [6]. The growth was 103% in [7], 97.3% in experiment [8] and 98.5% in experiment [9].
For `c1ccc(-c2n(Cc3ccc4ccccc4c3)cc[n+]2Cc2ccc3ccccc3c2)cc1`, the growth is -38.7% (active) in experiment [1]; -9.03% (active) in experiment [2]; 8.84% (active) in experiment [3]; -44.8% (active) in experiment [4]; -78.5% (active) in [5]; -69.6% (active) in experiment [6]. Besides, the figures for the growth in experiment [7], in [8] and in experiment [9] were 12.5%, -80.7% (active) and -79.1% (active), respectively.
For the compound `Nc1nc(Nc2ccccc2SSc2ccccc2Nc2nc(N)nc(-c3cccc(Cl)c3)n2)nc(-c2cccc(Cl)c2)n1`, the growth is 78.6% in [1]; 82.7% in experiment [2]; 91.8% in experiment [3]; 7.83% (active) in experiment [4]; 89.9% in [5]; 105% in experiment [6]. The values for the growth in [7], in [8] and in [9] were -24.8% (active), 99.1% and 119%, respectively.
For `CC(=O)c1nn(-c2ccccc2)c(=Nc2ccccc2)cc1C`, the growth is 107% in [1]; 98.1% in experiment [2]; 103% in experiment [3]; 91.7% in experiment [4]; 101% in experiment [5]; 55.2% in experiment [6]. In addition, the growth in experiment [7] was 99.7%; in [8], 107%; in experiment [9] it was 109%.
With `CC(=O)N1N=C(c2ccc(Nc3nc(NCCO)nc(NCCO)n3)cc2)CC1c1ccc(Cl)cc1` (configuration not stated), the growth in experiment [1] was 95.6%; in experiment [2] it was 103%; in [3], 89.3%; in experiment [4], 93.7%; in experiment [5] it was 101%; in experiment [6], 109%. Moreover, the results for the growth in [7], in [8] and in experiment [9] were 78.6%, 89% and 102%, respectively.
Regarding `O=C(CNC(=O)c1cccc2ccccc12)Nc1ccccc1Oc1cccc(O)c1`, the growth is 41.5% [5 µM] in experiment [1]; 58.6% [5 µM] in [2]; 45.1% [5 µM] in [3]; 19.2% [5 µM] in experiment [4]; 11.2% [5 µM] in [5]; 72.9% [5 µM] in experiment [6]. For the same compound, the growth is 21.8% [5 µM] in [7], 19.6% [5 µM] in experiment [8] and 33.8% [5 µM] in [9].
`COc1ccc(NC(=O)[C@@H]2C[C@H]2c2ccccc2)c(C(N)=O)c1`: the growth was 91.3% in experiment [1]; 101% in experiment [2]; 94.2% in experiment [3]; 100% in [4]; 101% in experiment [5]; 94.6% in experiment [6]. For the same compound, the growth in experiment [7] is 97.5%; in experiment [8] it was 106%; in experiment [9] it was 106%.
For `O=C(CC1Sc2ccccc2NC1=O)NNc1cccc(Cl)c1Cl` (configuration not stated), the growth in experiment [1] is 77%; in [2], 73.9%; in experiment [3], 73.5%; in [4] it was 84.6%; in experiment [5] it was 66.2%; in experiment [6], 24.4%. Moreover, the results for the growth in [7], in [8] and in [9] were 92.3%, 95.3% and 82.2%, respectively.
As for `COc1cccc(CCN2C(=O)CCC3=C2CCC3=O)c1`, the growth was 96.9% in experiment [1]; 97.4% in experiment [2]; 101% in experiment [3]; 102% in experiment [4]; 115% in [5]; 86% in experiment [6]. Also, the growth in [7] was 112%; in experiment [8], 97.6%; in experiment [9] it was 108%.
